Molecules are shown by their SMILES. Calls of active or inactive are those of the source.

The test is described as follows: FRG1 promoter luciferase signal modulators, primary screen, FRG1 inhibition for FSHD, cell-based, C2C12 myotubes, firefly/Renilla luciferase, luminescence (AID 1084). The settings on record: higher = more signal, called active from +8 up or from −8 down.
Consider `C=CC[C@@]1(C(=O)NCC(O)CO)N=C(c2ccc(OCCCO)cc2)O[C@@H]1c1ccccc1CN=[N+]=[N-]` (some centres undefined), for which the z-score was -2.68 (inactive).
`CO[C@H]1COC(=O)[C@@H](C)NC(=O)CC=C[C@@H](C)[C@H](OC)COC(=O)CC=C[C@@H]1C`: the z-score was -1.32 (inactive).
Under `CC(C)C[C@@H]1NC(=O)[C@H]2C[C@@H](C(=O)NCCCCCC[N+](C)(C)C)[C@@H](c3ccc(O)cc3)N2C1=O` stands 2.82 (inactive); under `Cc1ccc(S(=O)(=O)N[C@H]2COC(=O)CC=C[C@H](C)COC(=O)N[C@@H](C)C(=O)CC=C[C@@H]2C)cc1`, 0.502 (inactive).
Under `C#CCCCON=C1C[C@@H](O)[C@@H](O)[C@@H]2[C@@H]3C(=O)N(Cc4ccc5c(c4)OCO5)C(=O)[C@@H]3CC[C@@H]12` stands -0.177 (inactive).
The result for `CO[C@H]1COC(=O)[C@@H](OCc2ccccc2)C=C[C@H](C)[C@@H](OC)COC(=O)[C@H](OCc2ccccc2)C=C[C@@H]1C` reads -0.23 (inactive); that for `COCCOC(=O)N1C(=O)[C@@]2(c3cc(C#CCCO)ccc31)[C@H](c1ccc(OCCO)cc1)N1[C@H](c3ccccc3)[C@H](c3ccccc3)OC(=O)[C@H]1[C@@H]2C(=O)NC[C@H](O)c1ccccc1`, 0.504 (inactive); that for `NC(=O)NCC#Cc1ccc2c(c1)[C@]1(C(=O)N2)[C@H](c2ccccc2OCCO)N2[C@H](c3ccccc3)[C@H](c3ccccc3)OC(=O)[C@H]2[C@@H]1C(=O)N1CCN(c2ncccn2)CC1`, -0.112 (inactive).
Turning to `COCCOC(=O)N1C(=O)[C@@]2(c3cc(C#CCCO)ccc31)[C@H](c1ccc(O)cc1)N1[C@H](c3ccccc3)[C@H](c3ccccc3)OC(=O)[C@H]1[C@@H]2C(=O)Nc1nc2ccccc2s1`, the z-score is -0.205 (inactive).

The record behind these values is PubChem BioAssay.
